Laboratory results as given in PubChem BioAssay (NCATS).
Records with an inconclusive call do not appear. Activity calls are given as the source filed them. The call rests on the fitted dose curve; in most records, active means well fitted curve in the direction sought with a large enough effect; inconclusive means small, poorly fitted or top-dose-only effect, or another doubt; inactive means no such curve, though single readings can be large; an effect the other way counts as inactive or inconclusive. Where a SMILES comes first, the peptide text is derived from it. [ ]: non-standard residue; d: D form. The star is where a group is joined. Dolaproine = CO[C@@H]([C@@H]1CCCN1)[C@@H](C)C(=O)O; Dil = CC[C@H](C)[C@H](NC)[C@@H](CC(=O)O)OC; Doe = c1ccc(C[C@H](N*)c2nccs2)cc1; Aib = CC(C)(N)C(=O)O

Experiments:
[1] = test system: Zika virus NS2B-NS3 protease (linked construct); experiment: Primary screen NINDS Rhodamine qHTS for Zika virus inhibitors (AID 1347160); further: nearly all actives have a fitted effect of over 55% in size
In short: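 Each compound, titrated, sat 15 min with 25 nM linked protease before 1.5 microM Rhodamine110 substrate went in. Fluorescence gain over the next 15 min, in pH 8.0 Tris with Tween 20, gave Hill-fitted curves.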

[2] = biological target: Calcium and integrin-binding protein 1 (Homo sapiens) (UniProt Q99828); experiment: Primary qHTS for Identification of Calcium Integrin Binding Protein 1 (CIB1) Competitor (AID 1508620);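 further: GST tagged CIB1 binding a fluorescein labelled alphaIIb integrin peptide tracer; top concentration of the series differs between compounds; on the % scale 0 is the no-effect control and ±100 the full control effect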
In short: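 Fluorescence polarization competition: CIB1-GST (1 uM final) preincubated with compound 15 min at room temperature, then FITC-labeled alphaIIb peptide (100 nM final) added for another 15 min. Polarization read at Ex 480/Em 540.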

[3] = biological target: Glutathione peroxidase 1 (Homo sapiens) (UniProt P07203); experiment: Primary qHTS Assay for Inhibitors of Recombinant Selenoprotein Glutathione Peroxidase 1 (GPX1) (AID 1845191); further: nearly all actives have a fitted effect of over 65% in size
In short: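 GPX1 10 nM, GR 100 nM, GSH 1 mM, NADPH 0.5 mM, CHP 0.5 mM (final). 30-min cpd preincubation, RT. Ex340/Em450 read t=0, t=15 min.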

[4] = biological target: Phospholipid hydroperoxide glutathione peroxidase GPX4 (Homo sapiens) (UniProt P36969); experiment: Primary qHTS Assay for Inhibitors of Recombinant Selenoprotein Glutathione Peroxidase 4 (GPX4) (AID 1845192); further: on the % scale 0 is the no-effect control and ±100 the full control effect; nearly all actives have a fitted effect of over 65% in size
In short: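 qHTS, GR-coupled: GPX4 200 nM + cpd 30 min RT → GSH 1 mM, NADPH 0.5 mM, GR 100 nM → CHP 0.5 mM start; fluor 340/450 at t0 and t15 min; no-enzyme wells as control.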

[5] = biological target: Luciferin 4-monooxygenase (Photinus pyralis) (UniProt P08659); experiment: Primary firefly luciferase (FLuc) qHTS assay for identification of artifact compounds. (AID 1845220); details: outcome: dose series up to 54.1 µM unless noted; further: nearly all actives have a fitted effect of over 60% in size
In short: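 Reaction readout was CCD-imaged luminescence, taken 5 min after adding 10 nM purified firefly enzyme to compound-treated wells holding 10 uM luciferin and ATP in pH 7.6 buffer.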

[6] = Primary fluorescence-based thiol-reactive (MSTI) qHTS assay for identification of artifact compounds. (AID 1845221);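 further: thiol-reactive compounds lower the probe fluorescence signal; nearly all actives have a fitted effect of over 65% in size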
In short: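 One-hour, room-temperature, dark incubation of compound with 4 uM MSTI in PBS (pH 7.4, 2% DMSO) precedes a fluorescence read at 525 nm excitation, 598 nm emission; Hill-equation fitting yields concentration-response values.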

[7] = test system: Nanoluciferase (engineered Oplophorus gracilirostris luciferase); experiment: Primary Nanoluciferase (NLuc) qHTS assay for identification of artifact compounds. (AID 1845222);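 further: NLuc secreted into diluted conditioned medium of S16 cells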
In short: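 Concentration-response data were obtained by luminescence after 5 min with Nano-Glo substrate at 1:100. The enzyme was diluted S16 NLuc-expressing cell medium, preincubated with compound for 15 min at RT. Curves were fitted with a 4-parameter Hill model.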

[8] = test system: NIH3T3; experiment: Cytotoxic Profiling of Annotated Libraries Using Quantitative High-Throughput Screening (AID 1296008); details: Five cell lines viability, CellTiter-Glo ATP luminescence, 48-72 h; max response: active compounds read low; further: nearly all actives have a fitted effect of over 60% in size; on max response: on the % scale 0 is the no-effect control and ±100 the full control effect
In short: (§1)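 Compounds were pin-transferred onto cells and incubated 48 or 72 hr at 37 degree Celsius, 95% humidity. CellTiter-Glo was added, plates sat 10 min at room temperature, then ATP-coupled luminescence was imaged as the viability read-out.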

[9] = test system: CAOV3; experiment: Primary qHTS to identify gynecologic anti-cancer compounds using libraries of approved drugs and bioactive compounds (AID 1345084); details: Gynecologic cancer cell panel viability, ATPlite luminescence, 48 h; series mostly up to 57.5 µM; further: nearly all actives have a fitted effect of over 55% in size; further: potency means the concentration at half of the fitted maximal effect
In short: (§2)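 In this quantitative HTS, cell killing is estimated from loss of ATP-dependent luciferase light. Cells see five compound concentrations over a 48 h exposure.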

[10] = test system: Hek293T; experiment: as above; details: Gynecologic cancer cell panel viability, ATPlite luminescence, 48 h, control line for the selectivity index; series mostly up to 57.5 µM
In short: as §2

[11] = Primary redox qHTS assay for identification of artifact compounds. (AID 1845223);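 further: 0% = DMSO and 100% = reference compound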
In short: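 Redox-cycling detection via DTT (250 uM final) oxidation coupled to Amplex Red (25 uM)/HRP (250 mU/mL) in HBSS. 15 min preincubation plus 30 min after DTT, room temperature. Ex/Em 525/598 nm; 4-parameter Hill fit against DMSO and 10 uM DA3003.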

[12] = test system: CRL-7250; experiment: Cytotoxic Profiling of Annotated Libraries Using Quantitative High-Throughput Screening (AID 1296008); details: Five cell lines viability, CellTiter-Glo ATP luminescence, 48-72 h; max response: active compounds read low; further: nearly all actives have a fitted effect of over 60% in size; on max response: on the % scale 0 is the no-effect control and ±100 the full control effect
In short: as §1

[13] = test system: C33A; experiment: Primary qHTS to identify gynecologic anti-cancer compounds using libraries of approved drugs and bioactive compounds (AID 1345084); details: Gynecologic cancer cell panel viability, ATPlite luminescence, 48 h; series mostly up to 57.5 µM; further: nearly all actives have a fitted effect of over 55% in size; further: potency means the concentration at half of the fitted maximal effect
In short: as §2

[14] = test system: CASKI; experiment: as above; details: Gynecologic cancer cell panel viability, ATPlite luminescence, 48 h; series mostly up to 57.5 µM
In short: as §2

[15] = test system: Es-2; experiment: as above; details: Gynecologic cancer cell panel viability, ATPlite luminescence, 48 h; series mostly up to 57.5 µM
In short: as §2

[16] = test system: JEG-3; experiment: as above; details: Gynecologic cancer cell panel viability, ATPlite luminescence, 48 h; series mostly up to 57.5 µM
In short: as §2

[17] = test system: OV90; experiment: as above; details: Gynecologic cancer cell panel viability, ATPlite luminescence, 48 h; series mostly up to 57.5 µM
In short: as §2

[18] = test system: PA-1; experiment: as above; details: Gynecologic cancer cell panel viability, ATPlite luminescence, 48 h; series mostly up to 57.5 µM
In short: as §2

[19] = test system: Tov-21-G; experiment: as above; details: Gynecologic cancer cell panel viability, ATPlite luminescence, 48 h; series mostly up to 57.5 µM
In short: as §2

[20] = test system: Tov112D; experiment: as above; details: Gynecologic cancer cell panel viability, ATPlite luminescence, 48 h; series mostly up to 57.5 µM
In short: as §2

Calcium and integrin-binding protein 1 (Homo sapiens), sequence (Q99828 whole entry, looked up): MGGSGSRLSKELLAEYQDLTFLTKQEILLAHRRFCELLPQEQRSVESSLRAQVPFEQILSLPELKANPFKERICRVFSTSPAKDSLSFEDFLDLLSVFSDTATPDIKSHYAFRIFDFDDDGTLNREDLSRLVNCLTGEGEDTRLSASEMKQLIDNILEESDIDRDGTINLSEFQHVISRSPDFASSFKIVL
Phospholipid hydroperoxide glutathione peroxidase GPX4 (Homo sapiens), sequence (P36969 whole entry, looked up): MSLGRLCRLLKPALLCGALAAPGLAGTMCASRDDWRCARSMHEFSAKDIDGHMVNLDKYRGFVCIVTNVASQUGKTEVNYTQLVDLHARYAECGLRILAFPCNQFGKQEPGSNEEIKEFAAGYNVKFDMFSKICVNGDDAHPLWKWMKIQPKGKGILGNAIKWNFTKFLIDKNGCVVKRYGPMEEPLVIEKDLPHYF
Glutathione peroxidase 1 (Homo sapiens), sequence (P07203 whole entry, looked up): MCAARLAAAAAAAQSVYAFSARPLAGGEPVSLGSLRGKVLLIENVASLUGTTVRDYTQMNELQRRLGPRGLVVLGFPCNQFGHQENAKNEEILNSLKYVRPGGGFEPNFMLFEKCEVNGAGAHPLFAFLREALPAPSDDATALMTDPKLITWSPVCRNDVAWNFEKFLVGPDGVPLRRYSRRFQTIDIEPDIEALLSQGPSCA

CC[C@H](C)[C@@H]([C@@H](CC(=O)N1CCC[C@H]1[C@H](OC)[C@@H](C)C(=O)N[C@@H](Cc1ccccc1)c1nccs1)OC)N(C)C(=O)[C@@H](NC(=O)C(C)(C)N)C(C)C (H-[Aib]V[Dil][Dolaproine]-Doe)
inactive: Potency [1] | Potency [2] | Potency [3] | Potency [4] | outcome [5] | Potency [6] | Potency [7] | max response [8] -54.1% | Potency [9] | Potency [10]

Cc1[nH]c2ccc(Cl)cc2c1CCN(C)C
inactive: Potency [1] | Potency [2] | Potency [3] | outcome [5] | Potency [6] | Potency [7] | Potency [11] | max response [12] -0.626% | outcome [8] | Potency [13] | Potency [9] | Potency [14] | Potency [15] | Potency [10] | Potency [16] | Potency [17] | Potency [18] | Potency [19] | Potency [20]

CCC1CC2CN3CCc4c([nH]c5ccccc45)C(C(=O)OC)(C2)C13 (stereo not given)
inactive: Potency [1] | Potency [2] | Potency [3] | Potency [4] | outcome [5] | Potency [7] | Potency [11] | max response [12] 3.09% | max response [8] -4.92% | Potency [13] | Potency [9] | Potency [14] | Potency [15] | Potency [10] | Potency [16] | Potency [17] | Potency [18] | Potency [19] | Potency [20]

Cc1ccc(Cn2nc(C(=O)N[C@@H]3C(C)(C)[C@@H]4CC[C@@]3(C)C4)cc2-c2ccc(Cl)c(C)c2)cc1
inactive: Potency [1] | Potency [2] | Potency [3] | Potency [4] | outcome [5] | Potency [6] | Potency [7] | Potency [11] | max response [12] 0.138% | max response [8] -3.82% | Potency [13] | Potency [14] | Potency [15] | Potency [10] | Potency [16] | Potency [17] | Potency [18] | Potency [19] | Potency [20]

C#CC1(O)CCC2C3CCC4=CC(=O)CCC4=C3C=CC21C (stereo not given)
active: Potency [18] 11200 nM
inactive: Potency [1] | Potency [2] | Potency [3] | outcome [5] | Potency [6] | Potency [7] | Potency [11] | max response [12] -2.47% | Potency [13] | Potency [9] | Potency [14] | Potency [15] | Potency [10] | Potency [16] | Potency [17] | Potency [19] | Potency [20]

C[C@@H]1O[C@@H](O[C@H]2CC[C@@]3(C)C(CC[C@@H]4C3CC[C@]3(C)[C@@H](C5=CC(=O)OC5)CC[C@]43O)C2)[C@H](O[C@@H]2O[C@H](CO)[C@@H](O)[C@H](O)[C@H]2O)[C@H](O)[C@H]1O (stereo not given in full)
inactive: Potency [1] | Potency [2] | Potency [3] | Potency [4] | outcome [5] | Potency [6] | Potency [7] | max response [8] -13.4%
active: Potency [13] 562 nM | Potency [9] 1000 nM | Potency [15] 891 nM | Potency [10] 891 nM | Potency [16] 2820 nM | Potency [18] 1000 nM | Potency [19] 708 nM | Potency [20] 224 nM

C=C1[C@@H](O)[C@]2(O)OC[C@]34C2[C@]2(C)C(C[C@H]3OC(=O)[C@H](O)[C@@]14O)C(C)=CC(=O)[C@H]2O (stereo not given in full)
inactive: Potency [1] | Potency [2] | Potency [3] | Potency [4] | outcome [5] inactive [at 25.7 µM] | Potency [6] | Potency [7] | Potency [11] | max response [8] -5.4% | Potency [14] | Potency [15] | Potency [16] | Potency [17] | Potency [19]
